Experimental data from PubChem BioAssay.
Active and inactive are the calls of the source.

What was measured:
Albumin (Bos taurus) = Albumin (Bos taurus) (UniProt P02769); assay: bovine serum albumin binders on microarray, profiling panel, artefact control for SMM control protein annotation, biochemical, small-molecule microarray, Alexa647 label, 635/667 nm fluorescence (AID 1118); conditions: BSA-A647 binding, fluorescence 635 nm, higher = more signal;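 further: score merges 667 nm emission intensity and signal-to-noise per printed compound spot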
[1] = small-molecule microarray binders of probe aXIP, primary screen, biochemical, NeuroSMM set, 635/667 nm fluorescence (AID 1119); conditions: higher = more signal, called active from +8 up or from −8 down;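 further: probe is the protein aXip251-270 applied at 1 µg/mL to compound-printed slides; binding of probe to printed compounds measured as 667 nm fluorescence plus signal to noise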
[2] = small-molecule binders of probe aNOTCH3, primary screen, biochemical, small-molecule microarray, 635/667 nm fluorescence (AID 1120); conditions: higher = more signal;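 further: probe is a biotin-tagged antibody raised against NOTCH3 rather than NOTCH3 protein; score merges spot fluorescence near 667 nm with spot signal to noise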
[3] = small-molecule binders of probe aNOTCH2, primary screen, biochemical, small-molecule microarray, 635/667 nm fluorescence (AID 1121); conditions: higher = more signal;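 further: score merges feature fluorescence read at 667 nm with its signal to noise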
[4] = molecular target: Carbonic anhydrase 2 (Homo sapiens) (UniProt P00918); assay: CAII small-molecule binders, profiling panel, biochemical, small-molecule microarray, Alexa647-labelled CAII (AID 1122); conditions: CAII-A647 binding fluorescence, higher = more signal
[5] = COS7 lysate on small-molecule microarray, probe aHis, 635 nm (AID 1123); conditions: COS7 cell lysate, fluorescence, higher = more signal;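 further: z-score combines 667nm fluorescence intensity with signal-to-noise per printed compound spot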
[6] = compound binding in COS7 lysate, probe aLAP1, primary screen, cell lysate, small-molecule microarray (AID 1124); conditions: probe aLAP1, fluorescence, higher = more signal;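 further: lysate comes from COS7 cells expressing LAP1 and is applied at 0.3 µg/mL; score merges spot fluorescence near 667 nm with signal-to-noise over triplicate slides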
Sam68 (KHDRBS1) = assay: Sam68 small-molecule binders, primary screen, biochemical, small-molecule microarray, 635 nm fluorescence (AID 1125); conditions: small-molecule microarray binding, higher = more signal;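 further: score merges 667 nm channel intensity with signal to noise over triplicate slides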
[7] = test system: Chordin-like protein 2 (CHRDL2); assay: CHRDL2 small-molecule binders, primary screen, biochemical, small-molecule microarray, 635 nm fluorescence (AID 1126); conditions: small-molecule microarray binding, fluorescence 635 nm; higher = more signal;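 further: printed compound slides probed with Chrdl2 protein at 4 µg/mL for 1 h at 4 C; score merges 667 nm emission intensity with signal to noise over three replicate slides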
[8] = molecular target: Concanavalin-A (Canavalia ensiformis) (UniProt P02866); assay: ConA small-molecule binders, primary screen, artefact control for SMM control protein annotation, biochemical, small-molecule microarray, Alexa647 label, 635 nm (AID 1127); conditions: ConA-A647 binding fluorescence, higher = more signal;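 further: z combines 667 nm emission intensity with signal-to-noise across three replicate slides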
[9] = anti-His antibody binders, primary screen, artefact control for SMM control protein annotation, biochemical, small-molecule microarray, 635 nm fluorescence (AID 1128); conditions: anti-His Alexa647 antibody binding, higher = more signal;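 further: score merges feature fluorescence with signal-to-noise for each printed compound spot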
[10] = test system: Human papillomavirus type 1a E7 protein (residues 1-88); assay: HPV1a E7 small-molecule binders, primary screen, biochemical, small-molecule microarray, residues 1-88, 635 nm (AID 1129); conditions: small-molecule microarray binding, fluorescence 635 nm; higher = more signal
[11] = molecular target: Focal adhesion kinase 1 (Homo sapiens) (UniProt Q05397); assay: small-molecule microarray binders of FAK, primary screen, biochemical, 635/667 nm fluorescence, BSA, DTT (AID 1130); conditions: PTK2 binding, 635 nm fluorescence, higher = more signal;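 further: composite of spot emission at 667 nm and signal to noise over triplicate slides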
[12] = test system: Fibrinogen (Alexa647-labelled); assay: fibrinogen binders on compound microarrays, profiling panel, artefact control for SMM control-protein annotation, biochemical, small-molecule microarray, 635/667 nm fluorescence (AID 1131); conditions: fibrinogen-A647 binding fluorescence, higher = more signal;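 further: z-score merges 667 nm fluorescence with per-spot signal-to-noise over triplicate slides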
[13] = molecular target: Follistatin (Homo sapiens) (UniProt P19883); assay: follistatin binders on small-molecule microarrays, primary screen, biochemical, small-molecule microarray, 635/667 nm fluorescence (AID 1132); conditions: FST binding, 635 nm fluorescence, higher = more signal
[14] = molecular target: Fibroblast growth factor 2 (Homo sapiens) (UniProt P09038); assay: FGF2 binders on small-molecule microarrays, primary screen, biochemical, small-molecule microarray, 635/667 nm fluorescence (AID 1133); conditions: small-molecule microarray binding, FGF2, fluorescence 635/667; higher = more signal
[15] = mitochondrial membrane potential change in A549 cells, profiling panel, cell-based, JC-1 fluorescence, basal, 24 h, 100 nL (AID 1138); conditions: higher = more signal;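 further: A549 lung adenocarcinoma cells under basal conditions with no added stimulus; test concentration not given here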
Lefty1 = Lefty1 binders on small-molecule microarrays, primary screen, biochemical, small-molecule microarray, 635/667 nm fluorescence (AID 1139); conditions: small-molecule microarray binding, fluorescence 635/667; higher = more signal
[16] = test system: wheat germ agglutinin (Triticum aestivum), Alexa647-labelled; assay: wheat germ agglutinin binders on compound microarrays, profiling panel, artefact control for SMM control-protein annotation, biochemical, small-molecule microarray, 635/667 nm fluorescence (AID 1140); conditions: WGA-A647 binding, 635 nm fluorescence, higher = more signal;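 further: score merges 667 nm feature emission with signal to noise over triplicate slides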
[17] = molecular target: Luciferin 4-monooxygenase (Photinus pyralis) (UniProt P08659); assay: firefly luciferase enzyme inhibitors, primary screen, biochemical, luminescence, purified enzyme, 2006 set (AID 1141); conditions: SteadyGlo luminescence, 30 min, higher = more signal, called active from +8 up or from −8 down;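 further: cell-free assay with purified firefly luciferase at 100 ng per well in PBS; test concentration not given here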
Luciferin 4-monooxygenase (Photinus pyralis), sequence (P08659 whole entry, looked up): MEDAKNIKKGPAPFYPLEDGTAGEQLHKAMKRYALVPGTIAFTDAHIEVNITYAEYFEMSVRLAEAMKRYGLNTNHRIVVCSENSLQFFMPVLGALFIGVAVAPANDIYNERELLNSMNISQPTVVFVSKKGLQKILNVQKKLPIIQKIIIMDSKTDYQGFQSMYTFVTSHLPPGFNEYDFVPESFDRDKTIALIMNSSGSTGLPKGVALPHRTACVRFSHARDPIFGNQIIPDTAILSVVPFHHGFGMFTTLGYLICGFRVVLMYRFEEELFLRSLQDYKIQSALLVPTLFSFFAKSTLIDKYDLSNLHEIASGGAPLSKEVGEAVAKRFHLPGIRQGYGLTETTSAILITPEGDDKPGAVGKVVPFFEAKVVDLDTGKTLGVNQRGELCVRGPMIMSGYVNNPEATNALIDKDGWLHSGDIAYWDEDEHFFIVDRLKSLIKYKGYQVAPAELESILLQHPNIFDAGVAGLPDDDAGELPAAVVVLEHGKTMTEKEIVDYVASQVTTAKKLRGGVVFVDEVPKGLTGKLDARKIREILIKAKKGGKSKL

Albumin (Bos taurus), sequence (P02769 whole entry, looked up): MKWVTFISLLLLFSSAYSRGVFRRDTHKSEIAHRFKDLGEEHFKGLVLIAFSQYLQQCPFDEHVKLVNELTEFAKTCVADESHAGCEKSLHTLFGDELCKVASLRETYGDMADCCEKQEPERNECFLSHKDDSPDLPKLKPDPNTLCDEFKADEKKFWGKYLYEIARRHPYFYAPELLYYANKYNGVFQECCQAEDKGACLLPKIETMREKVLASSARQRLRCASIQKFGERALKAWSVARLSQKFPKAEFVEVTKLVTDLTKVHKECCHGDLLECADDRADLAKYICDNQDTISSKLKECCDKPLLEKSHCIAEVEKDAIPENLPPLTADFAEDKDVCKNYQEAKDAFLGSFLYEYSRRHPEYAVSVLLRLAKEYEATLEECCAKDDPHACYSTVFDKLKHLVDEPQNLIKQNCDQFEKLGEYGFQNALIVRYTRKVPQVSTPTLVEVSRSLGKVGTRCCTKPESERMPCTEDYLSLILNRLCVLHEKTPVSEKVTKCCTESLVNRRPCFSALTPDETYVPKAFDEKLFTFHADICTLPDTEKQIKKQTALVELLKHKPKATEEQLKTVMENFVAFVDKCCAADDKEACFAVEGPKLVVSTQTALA
Fibroblast growth factor 2 (Homo sapiens), sequence (P09038 whole entry, looked up): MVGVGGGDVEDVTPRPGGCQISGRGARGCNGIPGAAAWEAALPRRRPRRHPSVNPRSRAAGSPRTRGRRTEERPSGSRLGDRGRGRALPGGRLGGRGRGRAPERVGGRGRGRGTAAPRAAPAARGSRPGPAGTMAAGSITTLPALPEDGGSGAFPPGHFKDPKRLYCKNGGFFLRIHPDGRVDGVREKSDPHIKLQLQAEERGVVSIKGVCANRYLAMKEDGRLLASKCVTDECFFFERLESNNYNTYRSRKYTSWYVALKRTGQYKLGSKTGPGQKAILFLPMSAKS
Follistatin (Homo sapiens), sequence (P19883 whole entry, looked up): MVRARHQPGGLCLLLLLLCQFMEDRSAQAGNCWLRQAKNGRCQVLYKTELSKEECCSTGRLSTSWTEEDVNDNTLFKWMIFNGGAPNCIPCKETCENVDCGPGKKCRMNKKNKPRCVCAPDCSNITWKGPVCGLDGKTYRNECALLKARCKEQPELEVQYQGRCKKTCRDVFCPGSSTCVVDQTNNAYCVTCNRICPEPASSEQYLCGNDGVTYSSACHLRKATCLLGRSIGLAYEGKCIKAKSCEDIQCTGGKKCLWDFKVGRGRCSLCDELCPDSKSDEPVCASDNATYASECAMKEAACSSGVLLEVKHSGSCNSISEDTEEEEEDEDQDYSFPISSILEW
Focal adhesion kinase 1 (Homo sapiens), sequence (Q05397 whole entry, looked up): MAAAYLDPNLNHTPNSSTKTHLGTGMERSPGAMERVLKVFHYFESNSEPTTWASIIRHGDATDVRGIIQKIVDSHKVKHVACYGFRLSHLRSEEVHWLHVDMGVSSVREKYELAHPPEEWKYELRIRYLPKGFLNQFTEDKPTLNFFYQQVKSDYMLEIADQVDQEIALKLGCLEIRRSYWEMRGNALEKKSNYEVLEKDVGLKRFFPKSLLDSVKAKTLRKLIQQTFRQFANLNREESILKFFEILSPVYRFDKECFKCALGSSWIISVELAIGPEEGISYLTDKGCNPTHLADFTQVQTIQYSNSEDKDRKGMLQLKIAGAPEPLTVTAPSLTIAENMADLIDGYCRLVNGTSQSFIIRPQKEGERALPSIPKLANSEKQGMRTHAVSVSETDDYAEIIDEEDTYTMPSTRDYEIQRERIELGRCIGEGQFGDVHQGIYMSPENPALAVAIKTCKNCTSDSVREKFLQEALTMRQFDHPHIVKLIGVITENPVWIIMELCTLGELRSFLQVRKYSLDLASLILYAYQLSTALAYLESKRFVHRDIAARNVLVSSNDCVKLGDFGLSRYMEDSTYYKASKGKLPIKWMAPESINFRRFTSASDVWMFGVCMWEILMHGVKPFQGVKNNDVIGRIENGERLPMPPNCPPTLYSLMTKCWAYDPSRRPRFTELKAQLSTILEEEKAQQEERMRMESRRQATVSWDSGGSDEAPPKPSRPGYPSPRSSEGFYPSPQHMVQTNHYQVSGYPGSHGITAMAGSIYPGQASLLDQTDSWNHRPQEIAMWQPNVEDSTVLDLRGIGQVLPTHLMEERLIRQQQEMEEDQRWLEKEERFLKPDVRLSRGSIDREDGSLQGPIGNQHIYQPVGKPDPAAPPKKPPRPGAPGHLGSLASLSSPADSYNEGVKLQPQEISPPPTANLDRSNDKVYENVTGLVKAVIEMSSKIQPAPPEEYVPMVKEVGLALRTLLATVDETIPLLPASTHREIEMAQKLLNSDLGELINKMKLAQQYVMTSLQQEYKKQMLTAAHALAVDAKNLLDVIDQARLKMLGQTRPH
Concanavalin-A (Canavalia ensiformis), sequence (P02866 whole entry, looked up): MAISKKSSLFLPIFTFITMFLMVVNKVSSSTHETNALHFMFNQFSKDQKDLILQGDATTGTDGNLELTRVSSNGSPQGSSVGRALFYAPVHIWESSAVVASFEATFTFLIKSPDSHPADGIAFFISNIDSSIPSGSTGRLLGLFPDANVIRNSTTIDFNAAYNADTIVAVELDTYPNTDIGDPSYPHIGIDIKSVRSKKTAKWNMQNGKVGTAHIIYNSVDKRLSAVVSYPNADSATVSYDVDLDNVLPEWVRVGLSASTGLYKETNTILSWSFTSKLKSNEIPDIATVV

SMILES | composite z-score (Albumin (Bos taurus)) | composite Z-score [1] | composite z-score [2] | composite z-score [3] | composite z-score [4] | composite z-score [5] | composite z-score [6] | composite z-score (Sam68 (KHDRBS1)) | composite z-score [7] | composite z-score [8] | composite z-score [9] | composite z-score [10] | composite z-score [11] | composite z-score [12] | composite z-score [13] | composite z-score [14] | z-score [15] | composite z-score (Lefty1) | composite z-score [16] | z-score [17]
O=C1[C@H]2[C@H]3[C@H](O)[C@H](O)CC(=NOCc4ccccc4)[C@@H]3CC[C@H]2C(=O)N1C1CCCCC1 | 0.0567 | -0.718 (inactive) | -0.0903 | -0.196 | 0.539 | 0.737 | -0.785 | 0.357 | -0.142 | -0.0593 | 0.157 | -0.0419 | 0.179 | -0.303 | 0.207 | -0.45 | -0.134 | 0.348 | -0.0558 | 0.0264 (inactive)
COC(=O)[C@H]1COC(c2ccc(OCCCO)cc2)=N1 | 0.543 | 0.0182 (inactive) | -0.16 | -0.0942 | 0.523 | 2.38 | 0.984 | -1.08 | -0.0157 | -0.588 | -0.748 | -0.877 | -0.57 | -4.27 | 0.267 | 1.14 | -0.765 | -0.878 | 0.177 | -21.6 (active)
CO[C@@H]1COC(=O)[C@H](C)NC(=O)[C@@H](C)COC(=O)CCC[C@H]1C | -0.163 | -0.0735 (inactive) | 0.111 | -0.161 | 0.409 | 0.421 | -0.0546 | 0.769 | 0.777 | -0.288 | -0.356 | 0.0754 | 0.574 | -0.796 | 0.775 | 0.851 | -0.816 | 0.784 | 0.405 | 0.981 (inactive)
C[C@@H]1CCC2C(=O)N(Cc3ccccc3)C[C@@H](O)CN2[C@H]1c1ccc(Br)cc1 (stereo not given in full) | 0.33 | 0.0923 (inactive) | -0.0362 | -0.176 | 0.375 | 0.669 | -0.0066 | 0.621 | 0.374 | 0.646 | 0.737 | 0.0101 | -0.24 | 0.909 | 0.49 | 0.425 | 1.89 | 0.399 | 0.623 | -1.86 (inactive)
CC(=O)OC[C@H]1O[C@@H](ON=C(C)CCN2CCc3nc(-c4ccccc4)c(-c4ccccc4)cc3C2)[C@H](OC(C)=O)[C@@H](OC(C)=O)[C@@H]1OC(C)=O | 0.507 | -0.0295 (inactive) | 0.12 | -0.156 | 0.16 | 0.614 | 0.717 | 1.3 | 0.346 | 0.878 | -0.116 | 1.11 | 0.276 | 0.867 | 0.992 | 1.19 | 1.13 | 0.699 | 0.491 | 0.93 (inactive)
CO[C@@H]1COC(=O)CC=C[C@@H](C)[C@H](OC)COC(=O)[C@H](COCc2ccccc2)NC(=O)CC=C[C@H]1C | -1.39 | 0.0898 (inactive) | -0.0584 | -0.197 | -0.654 | -0.925 | -0.23 | -0.978 | 1.22 | -3.99 | -1.36 | -2.53 | -0.843 | -1.21 | 1.43 | 0.513 | -0.169 | 1.12 | -1.13 | 0.518 (inactive)
CCOC(=O)[C@H](CC(C)C)NC(=O)CCC1CC(OC(=O)NCc2cccc3ccccc23)CC2(CCCC(COC(=O)NCCN3CCOCC3)O2)O1 (stereo not given in full) | 0.363 | 0.0928 (inactive) | -0.0014 | -0.19 | 0.306 | 0.934 | 0.324 | 1.3 | 0.915 | 0.793 | 0.804 | 1.17 | 0.465 | 0.356 | 0.68 | 0.685 | 0.154 | 0.551 | 0.255 | 1.03 (inactive)
COc1ccc(O[C@H]2C=C[C@@H](c3ccccc3)O[C@@H]2COC(=O)CCC(C)=NOC[C@@H](C)[C@H](OCc2ccccc2)C(C)C)cc1 | -0.874 | 0.289 (inactive) | -0.155 | -0.157 | -0.608 | -0.52 | -0.212 | -1.03 | -0.522 | -2.04 | 0.904 | -0.834 | -0.592 | -1.24 | -0.865 | -0.621 | -0.345 | -0.338 | -0.606 | 1.05 (inactive)
CCCC[C@@H](O)C1=C(C)C[C@H]2C(=O)N(Cc3ccccc3)C(=O)[C@H]2[C@H]1CO | 0.0852 | -0.041 (inactive) | -0.0175 | -0.133 | -0.215 | -0.377 | 0.0292 | 0.241 | 0.538 | 0.321 | 0.314 | 0.0359 | -0.0945 | -0.0897 | 0.438 | 0.828 | 0.923 | 0.492 | -0.423 | -0.467 (inactive)
CC1CC/C=C\[C@H]2OC34C=CCN(Cn5nnc6ccccc65)C(=O)[C@H]3N(CCO)C(=O)[C@@H]4C2C(=O)O1 (stereo not given in full) | 1.13 | 1.12 (inactive) | -0.319 | -0.15 | 0.942 | 2.59 | 1.06 | 0.0381 | -1.62 | -0.903 | 0.885 | 1.16 | 1.42 | -1.14 | -0.312 | -1.35 | -0.547 | -0.428 | 1.24 | -1.98 (inactive)
CC(=O)C[C@H](O)[C@@H](NC(=O)OC(C)(C)C)C(C)C | -0.587 | -0.24 (inactive) | -0.0903 | -0.14 | -0.424 | -0.336 | -0.286 | -1.8 | -0.405 | -0.385 | -0.0599 | -1.54 | -0.352 | -0.454 | -0.118 | -0.312 | -0.824 | 0.304 | -0.644 | 0.364 (inactive)
